The list is not random: actives were taken first. Their share in the collection is about 1.7%.
ERK AVP block: blocks ERK signaling stimulated by vasopressin; HEK293-V1b, vasopressin-stimulated pERK AlphaScreen; Potency, µM (titrated, usually from 57.5 µM), usual class: inhibitors; 72,000 compounds, 0.99% hits; AID 995; also: nearly all actives have a fitted effect of over 55% in size
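HEK293 cells stably expressing V1b receptor, seeded overnight in 1% FBS, were treated with compounds for 30 min at 37C, then stimulated 5 min with 25 nM vasopressin; phospho-ERK read by AlphaScreen SureFire after lysis.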
Caspase-1 inhib: blocks human caspase-1 allosterically or competitively | Caspase-1 enzyme, Ac-WEHD-AFC fluorogenic rate | Potency, µM (doses to about 57.5 µM), actives largely listed as inhibitors | 75,000 compounds, 0.03% hits | AID 900
ALOX15 inhib: inhibitors of human 15-lipoxygenase (ALOX15) | P16050 | purified 15hLO-1, xylenol orange hydroperoxide absorbance | Potency, µM (top dose mostly 57.1 µM), actives largely listed as inhibitors | 74,000 compounds, 1.4% hits | AID 887; also: nearly all actives have a fitted effect of over 55% in size
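Purified human 15hLO-1 (40 nM) in 25 mM Hepes pH 7.5, 0.01% Triton X-100, preincubated 15 min RT with compound, then 50 uM arachidonic acid for 6 min. Hydroperoxide read by ferrous/xylenol orange, 30 min; 573/405 nm absorbance ratio gave progress.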
Casp7 inh: blocks human caspase-7 allosterically or competitively. P55210. recombinant caspase-7, Ac-DEVD-AFC fluorescence rate. Potency, µM (series often up to 57.5 µM), hits mostly inhibitors. 75,000 compounds, 0.02% hits; active = well fitted inhibition curve with a large enough effect in the main read-out, with a control signal flat, not every such curve was filed as active; inconclusive = small, poorly fitted or top-dose-only effect, or a change in a side signal
15-hLO-2 inh: blocks human 15-lipoxygenase 2 activity | O15296 | purified 15hLO-2, xylenol orange hydroperoxide absorbance | Potency, µM (titrated, usually from 57.1 µM), usual class: inhibitors | 110,000 compounds, 0.56% hits; also: nearly all actives have a fitted effect of over 60% in size
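Enzyme 50 nM, AA 45 uM, 25 mM Hepes pH 7.5 + 0.01% Triton X-100; cpd preinc 15 min RT, rxn 90 min RT; stop/detect with 200 uM XO + 300 uM Fe(II) in 50 mM H2SO4, 30 min; A573/A405.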
Large screens that a line does not name were inactive; ! = a repeat was not active. Unless noted, calls follow the shape of the dose curve; as a rule, active = well fitted curve in the direction sought with a large enough effect; inconclusive = small, poorly fitted or top-dose-only effect, or another doubt; inactive = no such curve, though single readings can be large; an effect the other way counts as inactive or inconclusive.

COc1ccc(CNC(=S)Nc2ccccc2C)cc1	none (no result: ERK AVP block, Caspase-1 inhib, ALOX15 inhib, Casp7 inh)
Cc1ccc2[nH]c(-c3ccc(F)cc3F)cc(=O)c2c1	none (no result: ERK AVP block, Caspase-1 inhib, ALOX15 inhib, Casp7 inh)
CN(C)c1ccc(-c2cncnc2Nc2ccc(F)cc2)cc1	ERK AVP block inconclusive, ALOX15 inhib 2.5µM
CN1CCN(Cc2c(C#N)c3ccccc3n2C)CC1	none
Cc1ccc(C(=O)NCc2ccc(N3CCN(C(=O)OC(C)(C)C)CC3)cc2)cc1	none (no result: ERK AVP block, Caspase-1 inhib, ALOX15 inhib, Casp7 inh)
CN(C)c1ncc2nc(CCc3ccccc3)c(=O)n(C[C@H]3CCCO3)c2n1	Caspase-1 inhib inconclusive, Casp7 inh inconclusive
COc1cccc2c1CCC1CC(=O)CC[C@@]21C (stereo partly specified)	none
CC(=O)O[C@@H]1[C@H]([N+]2(C)CCCCC2)C[C@@H]2[C@@H]3CC[C@@H]4C[C@@H](OC(C)=O)[C@H]([N+]5(C)CCCCC5)C[C@@]4(C)[C@H]3CC[C@]21C	none
COc1ccc(-n2c(C)c(C(C)=O)c(C(C)=O)c2C)cc1OC	ERK AVP block 32µM
Cc1cccc(-n2c(SCc3cc(=O)n4ccsc4n3)nc3ccccc32)c1	ALOX15 inhib 13µM (no result: 15-hLO-2 inh)
Oc1ccccc1NCC(O)Cn1ccc2ccccc21 (stereo unspecified)	ALOX15 inhib 6.3µM, 15-hLO-2 inh 13µM
O=C(CSc1nnc(COc2ccccc2Cl)o1)NC(=O)NC1CCCC1	ERK AVP block 20µM
COc1ccc(NC(=O)c2[nH]c(C)c(C(C)=O)c2C)cc1Cl	ERK AVP block inconclusive, ALOX15 inhib 31.6µM
CN1CCN(c2ncc3nc(CCc4ccccc4)c(=O)n(C)c3n2)CC1	none
COC(=O)c1[nH]c2ccc(C)cc2c1NC(=O)CN1CCN(c2ccccc2)CC1	ERK AVP block 13µM
COCCn1c(=O)c(CCc2ccccc2)nc2cnc(N3CCOCC3)nc21	Caspase-1 inhib inconclusive, Casp7 inh inconclusive
Nc1ncnc2c1c(-c1ccc(Oc3ccccc3)cc1)cn2C1CCCC1	ERK AVP block 7.94µM
N#CC1=C(N)Oc2n[nH]c(-c3cccs3)c2C1c1ccoc1 (stereo unspecified)	ERK AVP block inconclusive, ALOX15 inhib 10µM
COc1ccc(-n2c(=O)c(CCc3ccccc3)nc3cnc(N4CCNCC4)nc32)cc1	Caspase-1 inhib inconclusive
O=c1[nH]c2[nH]c(=S)[nH]c(=S)c2[nH]1	ALOX15 inhib inconclusive
CC(C)C1C(C#N)=C(N)Oc2n[nH]c(-c3cccs3)c21 (stereo unspecified)	ERK AVP block 15.8µM, ALOX15 inhib inconclusive
Cc1cc(C)c(NC(=O)c2cc3c(nc4sccn43)s2)c(C)c1	none
Nc1c(C(=O)NC2CC2)c2nc3ccccc3nc2n1-c1ccc2c(c1)OCO2	ERK AVP block inconclusive, Caspase-1 inhib inconclusive
Nc1nc(N)nc(-c2ccc(Oc3ccccc3)cc2)n1	none (no result: ERK AVP block, Caspase-1 inhib, ALOX15 inhib, Casp7 inh)
O=C1CCCC=C1[C@@H](O)CCOC(c1ccccc1)(c1ccccc1)c1ccccc1	none (no result: 15-hLO-2 inh)
CCOc1ccc(NC(=O)c2ccc(OC)cc2)cc1	none (no result: ERK AVP block, Caspase-1 inhib, ALOX15 inhib, Casp7 inh)
Cc1cccc(CNc2ccnc(-c3cccc(NS(C)(=O)=O)c3)n2)c1	ERK AVP block 13µM
COc1ccc(OC)c(S(=O)(=O)Nc2ccc(Oc3ccccc3)cc2)c1	none (no result: ERK AVP block, Caspase-1 inhib, ALOX15 inhib, Casp7 inh)
O=C(c1cccc(F)c1)N1CCC2(CC1)CCN(c1ncccn1)CC2	none
CCOC(=O)C1=C([Si](C)(C)C)c2ccccc2N(S(=O)(=O)C(F)(F)F)C1C(=O)OCC (stereo unspecified)	none (no result: ERK AVP block, Caspase-1 inhib, ALOX15 inhib, Casp7 inh)
C[C@@H]1NC(=O)[C@@H](C)COC(=O)[C@H](C)NC(=O)[C@@H](C)COC1=O	none (no result: 15-hLO-2 inh)
O=C(O)C1=CC(=C(c2ccc(O)c(C(=O)O)c2)c2ccc(O)c(C(=O)O)c2)C=CC1=O	ALOX15 inhib 2.51µM, 15-hLO-2 inh 7.94µM
CC1CCN(Cc2c(C#N)c3ccccc3n2C)CC1	ALOX15 inhib 25µM
Cn1c2c(c3ccccc31)CC/C2=N\O	ERK AVP block inconclusive, ALOX15 inhib 25µM
CC(C)N1C(=O)CC(Nc2ccc(N3CCOCC3)cc2)C1=O (stereo unspecified)	15-hLO-2 inh 25.1µM (no result: ERK AVP block, Caspase-1 inhib, ALOX15 inhib, Casp7 inh)
CCOC(=O)NC1(Nc2ccc(Cl)cn2)Oc2ccccc2O1	ERK AVP block inconclusive, ALOX15 inhib 25µM, 15-hLO-2 inh inconclusive
CCOC(=O)CSC1=C(C#N)C(c2ccc(F)cc2)C(C(C)=O)=C(C)N1 (stereo unspecified)	none
CCOC(=O)c1oc2ccccc2c1CSc1nnnn1-c1ccc(C)cc1	ALOX15 inhib 1µM (no result: 15-hLO-2 inh)
[C-]#[N+]/C(C#N)=C\c1cc(C(C)(C)C)c(O)c(C(C)(C)C)c1	ERK AVP block inconclusive
Nc1nc(N)nc(CCCc2nc(N)nc(N)n2)n1	Caspase-1 inhib inconclusive
Cc1ccc(C(=O)CSC2=C(C#N)C(c3ccco3)C3=C(CC(C)(C)CC3=O)N2)cc1 (stereo unspecified)	none
COc1ccc2[nH]cc(CCNc3ncncc3-c3cccc(C#N)c3)c2c1	ERK AVP block inconclusive
CN1CCN(c2ncnc3ccc(-c4cccc(NS(C)(=O)=O)c4)cc23)CC1	ERK AVP block 3.2µM
CCOC(=O)CNc1ccc2c(c1)OCO2	ERK AVP block inconclusive, ALOX15 inhib 2µM
COC(=O)C/C=C\[C@@H](C)[C@@H](/C=N\OC[C@@H]1O[C@H](c2ccccc2)C=C[C@@H]1Oc1ccc(OC)cc1)NS(=O)(=O)c1ccc(C)cc1	none (no result: 15-hLO-2 inh)
O=C(Nc1ccccc1-c1nc2ccccc2o1)c1ccc2c(c1)OCCO2	none (no result: 15-hLO-2 inh)
CC[C@H](c1ccc(O)cc1)[C@@H](CC)c1ccc(O)cc1	ALOX15 inhib inconclusive, 15-hLO-2 inh 10µM
Cc1ccccc1Cn1c(CN2CCN(c3ccc(F)cc3)CC2)nc2c1c(=O)n(C)c(=O)n2C	ALOX15 inhib 20µM, Casp7 inh inconclusive (no result: ERK AVP block, Caspase-1 inhib, 15-hLO-2 inh)
CCc1ccc(N2CSC3=C(C#N)C(c4cccs4)CC(=O)N3C2)cc1 (stereo unspecified)	ALOX15 inhib inconclusive, 15-hLO-2 inh 20µM
CC(C)NC(=O)NC(=O)CSc1nnc(COc2ccccc2Cl)o1	none (no result: ERK AVP block, Caspase-1 inhib, ALOX15 inhib, Casp7 inh)
COc1ccc(NC(=O)CSc2ccc3c4c(cccc24)C(=O)c2ccccc2-3)cc1	15-hLO-2 inh 16µM (no result: ERK AVP block, Caspase-1 inhib, ALOX15 inhib, Casp7 inh)
CC1=c2c(oc3cc(O)c(Nc4c(C)cc(O)cc4O)c(C)c23)=CC(=O)C1=Nc1c(C)cc(O)cc1O	ALOX15 inhib inconclusive, 15-hLO-2 inh inconclusive
C[C@@H]1/C=C\CC(=O)OC[C@H](C)C(=O)N[C@@H](C)C(=O)OC1	none (no result: 15-hLO-2 inh)
CN1CC[C@@]2(CCCN(C(=O)c3cccc(F)c3)C2)C1	none
O=C(Cc1coc2cc3c(cc12)CCC3)OCc1cc(=O)n2c(n1)sc1ccccc12	ALOX15 inhib 20µM
O=C(c1csnn1)N1CCC2(CC1)CN(c1cccc(-c3ccccc3)c1)C2	none
CCOC(=O)/C=C/C(=O)OCC(=O)Nc1ccc(Cl)cn1	none (no result: ERK AVP block, Caspase-1 inhib, ALOX15 inhib, Casp7 inh)
N/C(CSc1nc(-c2ccccc2)c(-c2ccccc2)o1)=N\O	ERK AVP block 32µM, ALOX15 inhib 13µM
CCc1ccc(CNc2ccc(N3CCN(C(C)=O)CC3)cc2)cc1	ERK AVP block inconclusive, ALOX15 inhib 15.8µM, 15-hLO-2 inh 12.6µM

Assay outcomes (PubChem)
